Laboratory results: the supplement of paper PMC10849652
Of roughly 8,800 targets only a part is listed; those with a hit were picked by preference. About 0.5% of all pairs of compound and target were hits.

Tests used:
Assay in all cases: log2 fold change, soluble protein after heating vs DMSO (PISA); higher = thermal stabilisation; K562 lysate, 10 uM; active = over 0.2 and 3.5 SD of the protein, either way, in both replicates (recomputed)
vemurafenib = compound: CCCS(=O)(=O)Nc1ccc(F)c(C(=O)c2c[nH]c3ncc(-c4ccc(Cl)cc4)cc23)c1F [vemurafenib]
Method in brief: (§1)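 Dounce homogenisation of K562 pellets in PBS pH 7.4 with 1 mM MgCl2 produced a crude extract, used at 1 mg/mL protein. Exposure to 10 μM compound lasted 30 min, and aliquots were then heated for 3 min across 48°C-58°C, pooled and brought to 0.5% NP-40 at 4°C. The supernatant after 21,000xg for 90 min was quantified by TMTpro 16plex LC-MS/MS with channel sums equalised. Duplicate values are given as log-two fold change in thermal stability relative to solvent controls.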

[1] = compound: CCCS(=O)(=O)Nc1ccc(F)c(C(=O)c2c[nH]c3ncc(Cl)cc23)c1F
Method in brief: as §1

barasertib = compound: CCN(CCCOc1ccc2c(Nc3cc(CC(=O)Nc4cccc(F)c4)[nH]n3)ncnc2c1)CCOP(=O)(O)O [barasertib]
Method in brief: as §1

[2] = compound: CC[C@@H]1C(=O)N(C)c2cnc(Nc3ccc(C(=O)NC4CCN(C)CC4)cc3OC)nc2N1C1CCCC1
Method in brief: as §1

volasertib = compound: CC[C@@H]1C(=O)N(C)c2cnc(Nc3ccc(C(=O)N[C@H]4CC[C@H](N5CCN(CC6CC6)CC5)CC4)cc3OC)nc2N1C(C)C [volasertib]
Method in brief: as §1

[3] = compound: CCn1c(C(=O)N(C2CC2)C2CC2)cc2c3c(ncn3C)c(Nc3cc(C)n(C)n3)nc21
Method in brief: as §1

[4] = compound: CCn1cc(-c2ccnc3[nH]c(-c4cccc(CN(C)C)c4)cc23)c(-c2ccc(NC(=O)N(C)C)cc2)n1
Method in brief: as §1

[5] = compound: CN1CCC(CNc2ccc3ncc(-c4cccc(OC(F)(F)F)c4)n3n2)CC1
Method in brief: as §1

saracatinib = compound: CN1CCN(CCOc2cc(OC3CCOCC3)c3c(Nc4c(Cl)ccc5c4OCO5)ncnc3c2)CC1 [saracatinib]
Method in brief: as §1

sotrastaurin = compound: CN1CCN(c2nc(C3=C(c4c[nH]c5ccccc45)C(=O)NC3=O)c3ccccc3n2)CC1 [sotrastaurin]
Method in brief: as §1

alvocidib = compound: CN1CC[C@H](c2c(O)cc(O)c3c(=O)cc(-c4ccccc4Cl)oc23)[C@H](O)C1 [alvocidib]
Method in brief: as §1

Tubastatin A = compound: CN1CCc2c(c3ccccc3n2Cc2ccc(C(=O)NO)cc2)C1 [Tubastatin A]
Method in brief: as §1

[6] = compound: CNC(=O)C1=CC=CC=C1NC2=NC(=NC=C2Cl)NC3=C(C=C(C=C3)N4CCOCC4)OC
Method in brief: as §1

defactinib = compound: CNC(=O)c1ccc(Nc2ncc(C(F)(F)F)c(NCc3nccnc3N(C)S(C)(=O)=O)n2)cc1 [defactinib]
Method in brief: as §1

[7] = compound: CNc1nc(-c2ccc3c(N)n[nH]c3c2)cc(N2C[C@@H](C(=O)NC3CCCCC3)CC[C@H]2C)n1
Method in brief: as §1

encorafenib = compound: COC(=O)N[C@@H](C)CNc1nccc(-c2cn(C(C)C)nc2-c2cc(Cl)cc(NS(C)(=O)=O)c2F)n1 [encorafenib]
Method in brief: as §1

[8] = compound: COC(=O)[C@H](CCSC)NC(=O)C1=C(C=C(C=C1)NC[C@H](CS)N)C2=CC=CC=C2
Method in brief: as §1

alisertib = compound: COc1cc(Nc2ncc3c(n2)-c2ccc(Cl)cc2C(c2c(F)cccc2OC)=NC3)ccc1C(=O)O [alisertib]
Method in brief: as §1

[9] = compound: COc1cc2nc(-c3cc(F)ccc3O)nc(N[C@@H]3CNC[C@H]3C(C)(C)O)c2cc1OC
Method in brief: as §1

gefitinib = compound: COc1cc2ncnc(Nc3ccc(F)c(Cl)c3)c2cc1OCCCN1CCOCC1 [gefitinib]
Method in brief: as §1

Measured: log2 fold change

IMMT (UniProt C9J406)
inactive: vemurafenib -0.018 | [1] -0.036 | barasertib -0.105 | [2] 0.098 | volasertib -0.015 | [3] 0.018 | [4] -0.464 | [5] -0.037 | saracatinib 0.074 | sotrastaurin 0.02 | alvocidib -0.027 | Tubastatin A -0.076 | [6] -0.162 | defactinib 0.075 | [7] 0.008 | encorafenib -0.085 | [8] -0.166 | alisertib -0.031 | [9] -0.073 | gefitinib -0.052

ISCA1 isoform 2 (UniProt Q9BUE6)
UniProt Q9BUE6, sequence (Q9BUE6 whole entry, looked up): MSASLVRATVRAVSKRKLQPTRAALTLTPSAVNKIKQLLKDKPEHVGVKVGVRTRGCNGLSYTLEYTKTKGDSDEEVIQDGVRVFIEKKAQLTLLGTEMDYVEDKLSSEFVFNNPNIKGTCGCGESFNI
inactive: vemurafenib 0.007 | [1] -0.059 | barasertib 0.028 | [2] 0.042 | volasertib 0.03 | [3] -0.051 | [5] -0.21 | saracatinib 0.028 | sotrastaurin 0.021 | alvocidib 0.103 | Tubastatin A 0.023 | [6] 0.037 | defactinib 0.092 | [7] 0.071 | encorafenib -0.034 | [8] -0.003 | alisertib -0.286 | [9] 0.075 | gefitinib -0.025
active: [4] 0.425

GPX4 (UniProt P36969)
UniProt P36969, sequence (P36969 whole entry, looked up): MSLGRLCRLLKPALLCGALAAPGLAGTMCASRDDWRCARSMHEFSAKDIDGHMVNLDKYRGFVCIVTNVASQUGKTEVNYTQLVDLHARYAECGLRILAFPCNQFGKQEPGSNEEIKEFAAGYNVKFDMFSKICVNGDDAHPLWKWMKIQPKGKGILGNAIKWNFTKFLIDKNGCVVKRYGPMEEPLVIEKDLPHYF
inactive: vemurafenib -0.003 | [1] 0.025 | barasertib -0.002 | [2] -0.068 | volasertib -0.038 | [3] 0.013 | [4] 0.027 | [5] -0.079 | saracatinib 0.02 | sotrastaurin 0.012 | alvocidib 0.031 | Tubastatin A -0.099 | [6] -0.006 | defactinib 0.048 | [7] -0.051 | encorafenib 0.004 | [8] -0.023 | alisertib 0.041 | [9] 0 | gefitinib 0.016

HDAC6 (UniProt Q9UBN7)
inactive: vemurafenib -0.02 | [1] 0.01 | barasertib -0.017 | [2] -0.035 | volasertib -0.047 | [3] -0.023 | [4] 0.073 | [5] -0.011 | saracatinib -0.011 | sotrastaurin 0.008 | alvocidib -0.006 | Tubastatin A 0.11 | [6] -0.015 | defactinib -0.003 | [7] -0.013 | encorafenib -0.017 | [8] 0.06 | alisertib 0.013 | [9] 0.001 | gefitinib -0.012

HMGA1 (UniProt P17096)
UniProt P17096, sequence (P17096 whole entry, looked up): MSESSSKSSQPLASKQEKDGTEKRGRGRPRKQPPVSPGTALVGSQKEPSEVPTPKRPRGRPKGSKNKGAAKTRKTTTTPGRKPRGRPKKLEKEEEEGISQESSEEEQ
inactive: vemurafenib 0.023 | [1] -0.011 | barasertib -0.05 | [2] 0.051 | volasertib 0.02 | [3] -0.04 | [5] 0.131 | saracatinib -0.001 | sotrastaurin 0.012 | alvocidib -0.108 | Tubastatin A 0.066 | [6] -0.001 | defactinib -0.007 | [7] 0.023 | encorafenib -0.005 | [8] -0.018 | alisertib 0.046 | [9] 0.011 | gefitinib -0.027
active: [4] -0.323

IFNGR1 (UniProt P15260)
UniProt P15260, sequence (P15260 whole entry, looked up): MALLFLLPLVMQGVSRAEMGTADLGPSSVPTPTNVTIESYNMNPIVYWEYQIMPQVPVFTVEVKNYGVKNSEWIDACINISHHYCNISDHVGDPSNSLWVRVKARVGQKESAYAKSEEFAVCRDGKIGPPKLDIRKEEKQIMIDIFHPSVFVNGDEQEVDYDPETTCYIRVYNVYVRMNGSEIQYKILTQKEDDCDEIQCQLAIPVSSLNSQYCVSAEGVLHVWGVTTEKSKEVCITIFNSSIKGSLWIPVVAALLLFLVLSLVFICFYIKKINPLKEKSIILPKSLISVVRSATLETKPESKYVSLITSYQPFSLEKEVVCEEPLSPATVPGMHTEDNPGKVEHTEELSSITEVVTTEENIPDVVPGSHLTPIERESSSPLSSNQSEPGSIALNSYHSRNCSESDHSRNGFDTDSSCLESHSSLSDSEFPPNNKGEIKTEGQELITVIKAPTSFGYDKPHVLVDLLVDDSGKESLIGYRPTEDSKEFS
inactive: vemurafenib 0.182 | [1] -0.07 | barasertib -0.051 | [2] 0.234 | volasertib 0.08 | [3] -0.153 | [5] 0.331 | saracatinib 0.032 | sotrastaurin -0.018 | alvocidib -0.348 | Tubastatin A 0.157 | [6] -0.022 | defactinib -0.164 | [7] 0.272 | encorafenib -0.018 | [8] -0.002 | alisertib 0.138 | [9] 0.106 | gefitinib -0.036
active: [4] -0.641

ISOC2 (UniProt Q96AB3)
UniProt Q96AB3, sequence (Q96AB3 whole entry, looked up): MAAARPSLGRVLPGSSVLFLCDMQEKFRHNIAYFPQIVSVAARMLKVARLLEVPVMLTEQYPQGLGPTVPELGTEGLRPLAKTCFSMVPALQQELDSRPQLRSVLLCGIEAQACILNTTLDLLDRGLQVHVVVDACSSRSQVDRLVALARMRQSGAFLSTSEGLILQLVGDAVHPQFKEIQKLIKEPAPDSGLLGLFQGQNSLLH
inactive: vemurafenib 0.048 | [1] 0.033 | barasertib -0.12 | [2] 0.096 | volasertib 0.013 | [3] -0.043 | [4] 0.02 | [5] -0.08 | saracatinib -0.047 | sotrastaurin 0.002 | alvocidib 0.004 | Tubastatin A -0.017 | [6] 0.076 | defactinib 0.121 | [7] -0.024 | encorafenib 0.014 | [8] 0.122 | alisertib 0.022 | [9] 0.043 | gefitinib -0.045

IMPDH1 isoform 6 (UniProt P20839)
UniProt P20839, sequence (P20839 whole entry, looked up): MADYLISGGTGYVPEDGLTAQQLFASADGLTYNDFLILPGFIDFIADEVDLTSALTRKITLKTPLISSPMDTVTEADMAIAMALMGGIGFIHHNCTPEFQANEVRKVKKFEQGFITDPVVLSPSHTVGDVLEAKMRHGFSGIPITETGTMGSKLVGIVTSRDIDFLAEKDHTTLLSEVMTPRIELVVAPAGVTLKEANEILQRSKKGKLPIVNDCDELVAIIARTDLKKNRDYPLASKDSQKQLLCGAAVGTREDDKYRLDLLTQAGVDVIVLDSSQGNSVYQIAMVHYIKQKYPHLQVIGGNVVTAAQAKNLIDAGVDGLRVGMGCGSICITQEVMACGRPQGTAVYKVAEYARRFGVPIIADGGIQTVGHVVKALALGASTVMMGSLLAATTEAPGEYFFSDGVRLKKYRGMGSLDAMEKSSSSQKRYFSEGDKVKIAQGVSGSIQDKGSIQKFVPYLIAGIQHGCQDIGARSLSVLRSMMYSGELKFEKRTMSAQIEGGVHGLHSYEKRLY
inactive: vemurafenib -0.006 | [1] -0.015 | barasertib -0.01 | [2] 0.003 | volasertib -0.002 | [3] -0.006 | [4] -0.128 | [5] 0.021 | saracatinib 0.003 | sotrastaurin -0.024 | alvocidib -0.009 | [6] 0.002 | defactinib -0.002 | [7] 0.018 | encorafenib -0.001 | alisertib 0.004 | [9] -0.002 | gefitinib 0.005
active: Tubastatin A -0.226 | [8] -0.478

HSPA8 (UniProt E9PK54)
inactive: vemurafenib -0.047 | [1] 0.014 | barasertib -0.113 | [2] -0.071 | volasertib -0.056 | [3] 0.08 | [4] -0.144 | [5] 0.052 | saracatinib 0.108 | sotrastaurin 0.028 | alvocidib -0.047 | Tubastatin A 0.036 | [6] -0.066 | defactinib -0.041 | [7] -0.05 | encorafenib -0.025 | [8] -0.004 | alisertib -0.016 | [9] 0.016 | gefitinib -0.051

HK1 isoform 2 (UniProt P19367)
inactive: vemurafenib 0.009 | [1] 0.003 | barasertib 0.012 | [2] -0.023 | volasertib -0.004 | [3] 0.014 | [4] -0.008 | [5] -0.013 | saracatinib -0.015 | sotrastaurin 0.004 | alvocidib -0.001 | Tubastatin A -0.038 | [6] -0.009 | defactinib 0.001 | [7] -0.011 | encorafenib 0.003 | [8] 0.004 | alisertib 0.017 | [9] -0.007 | gefitinib -0.011

ITPKA (UniProt P23677)
active: [8] 0.375
inactive: vemurafenib -0.007 | [1] 0.019 | barasertib 0.041 | [2] -0.105 | volasertib -0.065 | [3] -0.03 | [4] 0 | [5] 0.054 | saracatinib 0.013 | sotrastaurin -0.045 | alvocidib -0.001 | Tubastatin A -0.194 | [6] -0.017 | defactinib 0.017 | [7] 0.015 | encorafenib -0.021 | alisertib -0.004 | [9] 0 | gefitinib 0.011

GSTM4 (UniProt Q03013)
UniProt Q03013, sequence (Q03013 whole entry, looked up): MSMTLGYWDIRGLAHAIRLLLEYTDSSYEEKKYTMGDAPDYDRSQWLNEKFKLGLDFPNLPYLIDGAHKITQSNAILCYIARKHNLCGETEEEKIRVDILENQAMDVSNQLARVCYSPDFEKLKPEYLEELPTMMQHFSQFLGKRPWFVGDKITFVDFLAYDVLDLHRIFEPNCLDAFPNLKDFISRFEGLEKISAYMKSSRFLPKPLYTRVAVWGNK
inactive: vemurafenib 0.055 | [1] 0.034 | barasertib -0.044 | [2] 0.024 | volasertib 0.03 | [3] 0.009 | [4] -0.114 | [5] 0.038 | saracatinib -0.13 | sotrastaurin -0.05 | alvocidib 0.006 | Tubastatin A -0.012 | [6] 0.029 | defactinib 0.006 | [7] 0.077 | encorafenib -0.117 | [8] 0.095 | alisertib 0.03 | [9] 0.002 | gefitinib 0.075

GTF3C5 isoform 3 (UniProt Q9Y5Q8)
UniProt Q9Y5Q8, sequence (Q9Y5Q8 whole entry, looked up): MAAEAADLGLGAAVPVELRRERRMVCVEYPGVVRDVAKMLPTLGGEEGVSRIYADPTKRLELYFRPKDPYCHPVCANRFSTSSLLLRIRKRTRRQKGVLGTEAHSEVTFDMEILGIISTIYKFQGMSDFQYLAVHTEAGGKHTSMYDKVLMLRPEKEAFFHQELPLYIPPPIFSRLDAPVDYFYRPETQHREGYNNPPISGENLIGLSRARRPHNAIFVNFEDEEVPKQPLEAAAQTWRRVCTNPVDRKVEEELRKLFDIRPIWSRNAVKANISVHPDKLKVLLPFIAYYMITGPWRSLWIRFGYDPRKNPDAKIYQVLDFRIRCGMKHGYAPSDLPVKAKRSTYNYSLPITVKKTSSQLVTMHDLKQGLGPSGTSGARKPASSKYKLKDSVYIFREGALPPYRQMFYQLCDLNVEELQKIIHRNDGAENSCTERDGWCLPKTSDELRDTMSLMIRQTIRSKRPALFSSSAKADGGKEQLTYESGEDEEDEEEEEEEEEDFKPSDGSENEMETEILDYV
inactive: vemurafenib 0.024 | [1] 0.009 | barasertib -0.011 | [2] 0.006 | volasertib -0.018 | [3] 0.051 | [4] -0.025 | [5] 0.017 | saracatinib 0.031 | sotrastaurin -0.033 | alvocidib -0.005 | Tubastatin A -0.166 | [6] 0.029 | defactinib 0.014 | [7] -0.012 | encorafenib 0.01 | [8] 0.153 | alisertib 0.004 | [9] 0.001 | gefitinib -0.004

HELQ (UniProt Q8TDG4)
UniProt Q8TDG4, sequence (Q8TDG4 whole entry, looked up): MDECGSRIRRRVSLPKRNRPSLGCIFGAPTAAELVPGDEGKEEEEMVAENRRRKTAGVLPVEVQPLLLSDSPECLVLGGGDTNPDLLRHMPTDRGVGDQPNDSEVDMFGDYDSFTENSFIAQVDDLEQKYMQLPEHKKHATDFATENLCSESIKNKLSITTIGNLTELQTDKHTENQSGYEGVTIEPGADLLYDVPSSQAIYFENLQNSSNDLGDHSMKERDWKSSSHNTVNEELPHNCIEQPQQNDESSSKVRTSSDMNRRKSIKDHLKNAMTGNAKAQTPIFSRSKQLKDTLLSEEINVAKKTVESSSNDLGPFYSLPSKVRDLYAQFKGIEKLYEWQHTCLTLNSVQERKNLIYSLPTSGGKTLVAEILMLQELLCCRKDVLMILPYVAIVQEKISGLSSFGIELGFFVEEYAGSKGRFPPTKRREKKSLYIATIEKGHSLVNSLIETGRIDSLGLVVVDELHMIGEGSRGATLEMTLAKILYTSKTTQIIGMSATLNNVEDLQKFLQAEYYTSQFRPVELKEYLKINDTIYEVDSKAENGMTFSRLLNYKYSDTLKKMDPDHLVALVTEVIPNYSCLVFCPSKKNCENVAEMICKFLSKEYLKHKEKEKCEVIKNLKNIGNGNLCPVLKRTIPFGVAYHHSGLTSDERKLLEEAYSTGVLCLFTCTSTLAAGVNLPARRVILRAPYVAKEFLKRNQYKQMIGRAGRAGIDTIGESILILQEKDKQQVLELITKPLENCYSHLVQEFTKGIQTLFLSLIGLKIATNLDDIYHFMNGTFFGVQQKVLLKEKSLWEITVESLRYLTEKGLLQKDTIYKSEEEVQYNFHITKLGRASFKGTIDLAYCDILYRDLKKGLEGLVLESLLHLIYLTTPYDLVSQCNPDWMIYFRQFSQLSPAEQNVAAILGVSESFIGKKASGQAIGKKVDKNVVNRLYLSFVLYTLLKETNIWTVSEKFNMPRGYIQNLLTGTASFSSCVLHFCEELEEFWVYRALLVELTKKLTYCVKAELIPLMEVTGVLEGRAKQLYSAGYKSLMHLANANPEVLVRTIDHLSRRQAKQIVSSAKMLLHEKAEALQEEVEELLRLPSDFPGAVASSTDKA
inactive: vemurafenib 0.12 | [1] -0.064 | barasertib 0.036 | [2] 0.048 | volasertib 0.01 | [3] -0.044 | [4] 0.038 | [5] -0.104 | saracatinib -0.058 | sotrastaurin 0.057 | alvocidib 0.059 | Tubastatin A -0.016 | [6] 0.045 | defactinib 0.037 | [7] 0.054 | encorafenib 0.046 | [8] 0.09 | alisertib 0.132 | [9] -0.041 | gefitinib -0.177

GRK6 isoform 2 (UniProt P43250)
UniProt P43250, sequence (P43250 whole entry, looked up): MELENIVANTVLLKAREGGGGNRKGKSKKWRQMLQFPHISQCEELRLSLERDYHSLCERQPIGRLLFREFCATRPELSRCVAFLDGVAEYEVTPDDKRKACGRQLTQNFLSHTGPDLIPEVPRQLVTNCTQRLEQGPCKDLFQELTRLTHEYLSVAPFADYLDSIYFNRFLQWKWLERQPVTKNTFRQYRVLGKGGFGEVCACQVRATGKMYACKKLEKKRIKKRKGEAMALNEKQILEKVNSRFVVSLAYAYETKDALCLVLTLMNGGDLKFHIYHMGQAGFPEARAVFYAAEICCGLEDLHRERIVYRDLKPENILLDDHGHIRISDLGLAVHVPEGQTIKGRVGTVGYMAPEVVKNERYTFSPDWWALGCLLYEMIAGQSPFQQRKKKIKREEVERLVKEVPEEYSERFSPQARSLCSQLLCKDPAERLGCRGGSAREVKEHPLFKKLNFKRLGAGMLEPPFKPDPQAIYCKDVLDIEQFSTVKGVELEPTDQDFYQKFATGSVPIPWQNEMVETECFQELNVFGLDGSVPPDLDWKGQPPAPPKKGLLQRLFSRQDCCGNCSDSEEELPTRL
inactive: vemurafenib 0.102 | [1] 0.046 | barasertib 0.042 | [2] 0.11 | volasertib 0.006 | [3] -0.032 | [4] -0.136 | saracatinib -0.056 | sotrastaurin -0.001 | alvocidib -0.05 | Tubastatin A 0.074 | [6] 0.007 | defactinib 0.034 | [7] 0.148 | encorafenib -0.082 | [8] 0.043 | alisertib -0.04 | [9] -0.015 | gefitinib 0.064
active: [5] 0.614

INTS10 (UniProt Q9NVR2)
UniProt Q9NVR2, sequence (Q9NVR2 whole entry, looked up): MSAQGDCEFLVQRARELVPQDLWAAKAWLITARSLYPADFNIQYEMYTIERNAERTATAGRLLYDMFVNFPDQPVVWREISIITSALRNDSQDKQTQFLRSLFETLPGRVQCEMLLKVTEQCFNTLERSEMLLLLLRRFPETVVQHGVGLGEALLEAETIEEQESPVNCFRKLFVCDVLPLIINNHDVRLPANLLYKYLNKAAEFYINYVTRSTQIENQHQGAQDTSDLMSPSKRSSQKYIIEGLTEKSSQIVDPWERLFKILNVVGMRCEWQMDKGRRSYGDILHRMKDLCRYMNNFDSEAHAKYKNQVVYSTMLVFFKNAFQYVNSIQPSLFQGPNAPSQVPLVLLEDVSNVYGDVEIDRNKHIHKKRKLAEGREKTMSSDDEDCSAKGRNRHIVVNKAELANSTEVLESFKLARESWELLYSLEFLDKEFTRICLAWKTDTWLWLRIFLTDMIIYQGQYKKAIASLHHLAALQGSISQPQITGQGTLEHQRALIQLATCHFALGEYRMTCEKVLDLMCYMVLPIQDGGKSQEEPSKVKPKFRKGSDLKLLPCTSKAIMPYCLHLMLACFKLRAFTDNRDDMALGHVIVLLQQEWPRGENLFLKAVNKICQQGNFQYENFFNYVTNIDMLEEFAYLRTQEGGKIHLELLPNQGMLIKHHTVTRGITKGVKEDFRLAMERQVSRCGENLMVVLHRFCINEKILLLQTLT
inactive: vemurafenib -0.008 | [1] -0.183 | barasertib 0.061 | [2] -0.129 | volasertib -0.088 | [3] -0.021 | [4] 0.14 | [5] -0.054 | saracatinib 0.052 | sotrastaurin 0.023 | alvocidib -0.009 | Tubastatin A -0.143 | [6] -0.033 | defactinib 0.016 | [7] -0.045 | encorafenib -0.017 | [8] 0.043 | alisertib -0.093 | [9] -0.097 | gefitinib 0.049
